The list is not random: actives were taken first. Their share in the collection is about 12%.
G9a block = blocks human histone lysine methyltransferase G9a; 8.8% of 350,000 active; Q96KQ7; Potency, µM (series often up to 102 µM), for inactives: at the highest dose activity, negative = inhibition, usual class: inhibitors; AID 504332; G9a H3K9 monomethylation, AlphaScreen, 2 h; also: % is scaled to controls: 0 for no effect and ±100 for the full control effect; nearly all actives have a fitted effect of over 75% in size
Target sequence (Q96KQ7 913-1193 limits assumed): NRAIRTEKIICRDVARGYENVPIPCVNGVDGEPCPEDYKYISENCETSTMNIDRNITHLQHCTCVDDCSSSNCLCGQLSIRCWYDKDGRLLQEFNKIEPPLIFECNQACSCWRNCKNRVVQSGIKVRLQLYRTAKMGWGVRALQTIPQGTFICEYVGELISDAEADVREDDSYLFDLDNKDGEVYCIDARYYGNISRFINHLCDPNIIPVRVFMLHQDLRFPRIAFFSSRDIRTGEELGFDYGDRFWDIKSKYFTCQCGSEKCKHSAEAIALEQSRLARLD
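Step 1: enzyme (final 20 nM) with compound, 15 min RT. Step 2: substrate peptide 500 nM and SAM 20 uM, 2 h RT. Step 3: anti-H3K9me1 antibody and AlphaScreen beads, 10 min, then plate read.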
JMJD2A Tudor = inhibitors of human JMJD2A Tudor domain; O75164; AlphaScreen JMJD2A-Tudor / H3K4me3 peptide binding; Potency, µM (highest dose often 114 µM), for the others: top-dose activity change, negative = inhibition, most hits filed as inhibitors; 4.4% of 390,000 active; AID 504339; also: % is scaled to controls: 0 for no effect and ±100 for the full control effect; nearly all actives have a fitted effect of over 50% in size
HP1b chromo inh = inhibitors of HP1-beta chromodomain binding to methylated histone tails | P83916 | AlphaScreen HP1-beta / biotin-H3K9me3 peptide binding | Potency, µM (highest dose often 114 µM), without a hit: top-dose activity change, negative = inhibition, actives largely listed as inhibitors | 0.56% of 390,000 active | AID 540317; also: nearly all actives have a fitted effect of over 70% in size
Target sequence (P83916 whole entry, looked up): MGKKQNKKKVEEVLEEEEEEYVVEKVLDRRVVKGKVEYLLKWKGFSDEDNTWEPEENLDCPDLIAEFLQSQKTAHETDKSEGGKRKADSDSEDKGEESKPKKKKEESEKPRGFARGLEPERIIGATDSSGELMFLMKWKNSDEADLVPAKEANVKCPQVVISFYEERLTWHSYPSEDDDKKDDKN
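AlphaScreen: HP1-beta (50 nM) preformed 30 min with biotin-H3(1-18)K9me3 peptide (50 nM) in PBS pH 7.4, 0.01% Tween-20. Compound added for 30 min at RT, then streptavidin donor/nickel chelate acceptor beads (10 ug/mL) for 30 min.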
BAZ2B block = blocks human BAZ2B; AlphaScreen BAZ2B-H3K14Ac peptide displacement; Potency, µM (series often up to 114 µM), without a hit: at the highest dose activity change, negative = inhibition, usual class: inhibitors; 4.4% of 360,000 active; AID 504333; also: % is scaled to controls: 0 for no effect and ±100 for the full control effect; nearly all actives have a fitted effect of over 60% in size
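AlphaScreen displacement: compounds (up to 110uM) incubated 30 min at room temperature with a preformed 50 nM BAZ2B/50 nM biotinylated H3K14Ac peptide complex in PBS pH 7.4 with Tween-20. Donor and acceptor beads at 10 ug/mL final added, 20 min light-protected before reading.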
Sfp PPTase inh = Sfp phosphopantetheinyl transferase inhibition | Q9F4F7 | Biochemical Sfp PPTase activity, qHTS | Potency, µM, without a hit: largest response in the series, negative = inhibition, usual class: inhibitors | 3.5% of 310,000 active;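 also: the enzyme is Sfp with the accession as filed and its product quenches rhodamine fluorescence; 0% = enzyme reaction without inhibitor and -100% = no enzyme wells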
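Sfp 15 nM + cpd, 15 min RT; start w/ rhodamine-CoA 5 uM, BHQ-2-YbbR 12.5 uM (final); 50 mM Hepes pH 7.6, 10 mM MgCl2, 0.01% NP-40, 0.01% BSA; read 525/598 nm at 0 and 30 min.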
PLK1 PBD block = inhibitors of human PLK1 polo-box domain binding; P53350; Plk1 PBD binding of FITC phosphopeptide, fluorescence polarization; Potency, µM, inactives show max response, negative = inhibition, actives largely listed as inhibitors; 2.8% of 360,000 active; AID 720504; also: series mostly up to about 57 µM; % is scaled to controls: 0 for no effect and ±100 for the full control effect; nearly all actives have a fitted effect of over 65% in size
The depositor's hits bear a star; ? = inconclusive; . = not tested or not shown; [ ] = dose if it differs, or a comment. Calls follow the shape of the dose curve; as a rule, active = well fitted curve in the direction sought with a large enough effect; inconclusive = small, poorly fitted or top-dose-only effect, or another doubt; inactive = no such curve, though single readings can be large; an effect the other way counts as inactive or inconclusive. Potency is read from the fitted curve at half-maximal effect.

SMILES | G9a block | JMJD2A Tudor | HP1b chromo inh | BAZ2B block | Sfp PPTase inh | PLK1 PBD block
Nc1n[nH]c(N)c1N=Nc1ccc2c(c1)OCO2 | 9%[59 µM] | ? | -5% | 40µM* | -8% | -6%
O=C(NC(=S)Nc1nc(-c2ccccc2)cs1)c1cccnc1 | 2.5µM* | -17% | -6% | -23% | ? | ?
COc1ccc(-c2coc3cc(OC(C)=O)ccc3c2=S)cc1 | . | 45µM* | ? | . | . | 12µM*
CC(C)(C)C1CCC(=NNC(=O)C2COc3ccccc3O2)CC1 (stereo not drawn) | 13%[59 µM] | -5% | 53% | 0% | . | -2%
Cc1cn(CC(=O)N2CCN(c3ccccn3)CC2)c(=O)[nH]c1=O | . | 1% | 18% | . | . | -3%
Cc1ccc(/C=C/C(=O)N2CCN(c3ccc(F)cc3)CC2)o1 | ? | -24% | -14% | ? | -99% | -7%
Cc1ccc(C(c2nnnn2C2CCCC2)N2c3ccccc3CC2C)cc1 (stereo not drawn) | 71µM* | -17% | 26% | -11% | 9% | 0%
N#Cc1c2c(c(Nc3ccc(O)cc3)n3c1nc1ccccc13)CCC2 | 1.3µM* | -19% | 24% | -33% | 5% | -3%
CCOC(=O)/C(C#N)=C/c1ccc(-c2ccccc2)o1 | 5%[59 µM] | -11% | 25% | -33% | . | .
COc1ccc(NC(=O)c2cc3ccccc3o2)cc1OC | ? | ? | -16% | -16% | 9% | 24µM*
O=C(Nc1ccccc1)NC1(C(=O)NCc2cccs2)CCCCC1 | 5%[59 µM] | -23% | 7% | 1% | 7% | -4%
Cc1cccc2cc3c(N)c(C(=O)N4CCc5ccccc54)sc3nc12 | 1.4µM* | -22% | 25% | -7% | 1% | 1%
Cc1ccc(/C=C2/NC(=O)N(Cc3ccccc3)C2=O)s1 | ? | -11% | -1% | ? | 50µM* | 27%
COc1ccc(S(=O)(=O)NCC(c2ccco2)N2CCN(c3ccccc3)CC2)cc1OC (stereo not drawn) | -8%[59 µM] | ? | -6% | ? | . | .
Cc1ccc(S(=O)(=O)N2[C@@H](c3ccc(C(C)(C)C)cc3)C(C(=O)O)=CC[C@H]2c2cccs2)cc1 | . | -16% | 14% | . | . | 24µM*
Cc1ccc(Nc2cc(C)c3c(O)cccc3n2)cc1C | . | ? | -21% | 45µM* | 50µM* | -1%
CCOC(=O)Cn1c(=O)n(C2CCCCC2)c2nc(-c3ccccc3Cl)nc(C(N)=O)c21 | 10%[59 µM] | -18% | 20%[57 µM] | -4% | . | .
O=C(Cc1ccc(Cl)c(Cl)c1)Nc1ccc(S(=O)(=O)Nc2ncccn2)cc1 | ? | 20µM* | 33% | -12% | -5% | -24%
CC1=NOC2(C1)N(C)c1ccccc1C2(C)C (stereo not drawn) | -10%[59 µM] | -17% | 19% | 18% | -11% | -7%
COc1ccc(C(=O)Nc2nnc(CC(=O)N/N=C/c3ccc(O)cc3O)s2)cc1 | -2% | . | . | -5% | -1% | .
Cc1cc(C)cc(-c2nnc(SCC(=O)NCC3CCCO3)o2)c1 (stereo not drawn) | . | 5% | 33%[57 µM] | . | . | -25%
COC(=O)CCNC(=O)Cc1ccc(S(=O)(=O)N2CCCCC2)s1 | 50µM* | -26% | -3% | -2% | . | -19%
Nc1n[nH]c(C2CC2)c1N=Nc1ccc(Cl)cc1 | 50µM* | 45µM* | -16% | ? | 17% | -3%
O=C(N/N=C/c1ccc([N+](=O)[O-])o1)C(O)c1ccccc1 (stereo not drawn) | -4% | -7% | 51% | 0% | 6% | 3%
CCCCCc1ccc(CC(=O)O)cc1 | 16% | -1% | 45% | -5% | 8% | -1%
SMILES | G9a block | JMJD2A Tudor | HP1b chromo inh | BAZ2B block | Sfp PPTase inh | PLK1 PBD block
O=c1oc(-c2ccc([N+](=O)[O-])cc2)nc2ccccc12 | -3% | -18% | 12% | -7% | 15% | 1%
CCCOc1cccc(NC(=O)c2c(-c3ccccc3Cl)noc2C)c1 | 15%[59 µM] | 14% | 66% | 14% | . | .
Cc1ccnc(NS(=O)(=O)c2ccc(C(C)(C)C)cc2)c1 | 9% | . | . | -4% | 8% | .
O=C(NNc1ccccn1)C(=O)NNS(=O)(=O)c1ccc(Cl)cc1 | 30% | -18% | 31% | 56µM* | 14% | -7%
c1ccc2c(N3CCCCC3)ncnc2c1 | -29%[12.7 µM] | 12% | 36% | -28% | -26% | -4%
O=[N+]([O-])c1ccc(/C=C/c2ccc3cccc([N+](=O)[O-])c3n2)cc1 | ? | -19% | -6% | ? | -19% | 0%
O=C(CSc1nnc(CNC(=O)c2ccccc2)o1)NCc1ccco1 | . | -23% | 42% | -12% | 3% | -10%
COc1ccccc1Nc1c2c(nc3ccc(N)cc13)CCCC2 | 40µM* | 40µM* | -25% | 35µM* | 1% | -8%
Cc1ccc(S(=O)(=O)N2CCCC2C(=O)Nc2cc(C)on2)cc1 (stereo not drawn) | 4% | -15% | 33% | 17% | 9% | 1%
O=C1NN(c2ccccc2)C(=O)/C1=C\c1ccccc1OCC(=O)N1CCOCC1 | 45µM* | -2% | 26% | -31% | ? | 21µM*
CCCN1CCN(C(=S)Nc2ccccc2C(F)(F)F)CC1 | 40µM* | -5% | 24% | -3% | -14% | -11%
CC(=O)c1ccc(Nc2nc3ccccc3nc2-n2nc(C)cc2C)cc1 | 14%[59 µM] | 7% | 49% | 13% | . | .
O=C(Nc1cc(Cl)ccc1-n1cncn1)c1ccc([N+](=O)[O-])o1 | 50µM* | -30% | -13% | -32% | . | -23%
O=C(CN1CCCCCC1)NC(c1ccccc1)c1ccccc1 | 7.9µM* | 22µM* | ? | 79µM* | -30% | -6%
O=c1cc(-c2ccccc2)nc(SCc2nc(-c3cccc(C(F)(F)F)c3)no2)[nH]1 | -14%[59 µM] | -11% | 26%[57 µM] | 1% | . | .
CC(=O)NC1=NC(=O)/C(=C/c2cc(C)n(-c3ccc(NC(C)=O)cc3)c2C)S1 | ? | -8% | 43% | ? | 45µM* | 18%
COc1ccc(C(=O)NCCn2cc(SCC(=O)Nc3nnc(C)s3)c3ccccc32)cc1 | . | -21% | 16% | . | . | -7%

Bioassay records as filed in PubChem BioAssay.
